Laboratory results as given in article PMC5700166.
Positions count from the first letter of the chain named.

Assays:
Test in all cases: protein-binding microarray (PBM); PBM: ~300 nM protein, 6 mM HEPES pH 7.8, 80 mM KCl, 0.5 mM EDTA, 0.5 mM EGTA, 6% glycerol, 35 ng/ul poly-dIdC, 1% milk, 1 h, room temperature; Ap Aiptasia and Nv Nematostella (sea anemones) / Co Capsaspora / Aq Amphimedon (sponge) / Dm Drosophila / Hu human; RHD is the Rel homology domain; high values mean tight binding
Conditions in all cases: dsDNA, one strand shown
[1] = molecular target: T1, GST-Ap-NF-kB RHD (Exaiptasia pallida (Aiptasia), UniProt A0A913YAJ5 2-422)
T1 sequence: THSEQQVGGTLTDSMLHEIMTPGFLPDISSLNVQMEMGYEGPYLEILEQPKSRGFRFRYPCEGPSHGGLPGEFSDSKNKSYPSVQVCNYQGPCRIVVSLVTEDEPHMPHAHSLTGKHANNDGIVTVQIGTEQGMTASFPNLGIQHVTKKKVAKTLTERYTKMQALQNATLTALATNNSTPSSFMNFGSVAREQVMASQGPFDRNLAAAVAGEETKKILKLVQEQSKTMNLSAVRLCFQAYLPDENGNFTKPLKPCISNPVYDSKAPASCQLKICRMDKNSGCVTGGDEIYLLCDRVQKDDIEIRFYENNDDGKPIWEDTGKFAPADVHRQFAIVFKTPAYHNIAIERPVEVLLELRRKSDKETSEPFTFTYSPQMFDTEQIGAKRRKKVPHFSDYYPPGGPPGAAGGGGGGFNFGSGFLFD

[2] = molecular target: T2, GST-Nv-NF-kB (Cys allele) (Nematostella vectensis, UniProt E5G601 2-411)
T2 sequence: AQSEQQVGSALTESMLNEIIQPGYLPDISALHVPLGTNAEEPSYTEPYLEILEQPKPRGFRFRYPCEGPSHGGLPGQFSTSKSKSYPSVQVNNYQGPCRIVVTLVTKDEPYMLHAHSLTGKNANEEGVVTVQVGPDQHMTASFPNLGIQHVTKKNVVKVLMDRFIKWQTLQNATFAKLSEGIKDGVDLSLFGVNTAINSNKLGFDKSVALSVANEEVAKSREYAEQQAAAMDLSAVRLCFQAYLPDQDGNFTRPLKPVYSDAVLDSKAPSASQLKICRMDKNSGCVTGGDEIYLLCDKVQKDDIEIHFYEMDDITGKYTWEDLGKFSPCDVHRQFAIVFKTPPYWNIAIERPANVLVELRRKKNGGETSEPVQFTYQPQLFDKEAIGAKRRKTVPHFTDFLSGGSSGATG

[3] = molecular target: T3, GST-Nv-NF-kB (Ser allele) (Nematostella vectensis, UniProt A7UNT2 2-411)
T3 sequence: T2 sequence with Q21R, C66S, S207N, E215Q, V217A, E225K, A268E, D399E

[4] = molecular target: T4, GST-Co-NF-kB (Capsaspora owczarzaki, UniProt F1ARL5 200-546)
T4 sequence: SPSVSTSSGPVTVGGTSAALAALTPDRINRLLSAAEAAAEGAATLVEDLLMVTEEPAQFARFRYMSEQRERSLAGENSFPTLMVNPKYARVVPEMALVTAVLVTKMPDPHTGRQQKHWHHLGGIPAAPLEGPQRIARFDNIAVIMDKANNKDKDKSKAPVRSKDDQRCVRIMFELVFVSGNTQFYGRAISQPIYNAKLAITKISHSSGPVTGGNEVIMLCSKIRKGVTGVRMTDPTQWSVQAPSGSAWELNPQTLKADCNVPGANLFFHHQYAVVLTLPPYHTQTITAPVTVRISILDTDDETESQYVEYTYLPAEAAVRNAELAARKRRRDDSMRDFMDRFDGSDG

[5] = molecular target: T5, GST-Dm-Relish (Drosophila melanogaster, UniProt Q94527 99-473)
T5 sequence: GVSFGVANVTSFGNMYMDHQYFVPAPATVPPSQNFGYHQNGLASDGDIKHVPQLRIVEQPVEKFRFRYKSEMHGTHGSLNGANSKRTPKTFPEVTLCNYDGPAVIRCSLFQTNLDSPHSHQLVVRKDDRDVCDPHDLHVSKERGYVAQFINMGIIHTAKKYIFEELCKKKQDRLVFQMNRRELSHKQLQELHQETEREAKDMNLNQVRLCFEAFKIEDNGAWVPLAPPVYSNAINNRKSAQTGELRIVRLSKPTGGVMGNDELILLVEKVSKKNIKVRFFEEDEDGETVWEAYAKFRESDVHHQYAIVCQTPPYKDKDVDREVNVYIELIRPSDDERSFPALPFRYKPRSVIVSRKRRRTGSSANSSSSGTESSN

[6] = molecular target: T6, GST-Aq-NF-kB (Amphimedon queenslandica, UniProt A9Y5G7 2-389)
T6 sequence: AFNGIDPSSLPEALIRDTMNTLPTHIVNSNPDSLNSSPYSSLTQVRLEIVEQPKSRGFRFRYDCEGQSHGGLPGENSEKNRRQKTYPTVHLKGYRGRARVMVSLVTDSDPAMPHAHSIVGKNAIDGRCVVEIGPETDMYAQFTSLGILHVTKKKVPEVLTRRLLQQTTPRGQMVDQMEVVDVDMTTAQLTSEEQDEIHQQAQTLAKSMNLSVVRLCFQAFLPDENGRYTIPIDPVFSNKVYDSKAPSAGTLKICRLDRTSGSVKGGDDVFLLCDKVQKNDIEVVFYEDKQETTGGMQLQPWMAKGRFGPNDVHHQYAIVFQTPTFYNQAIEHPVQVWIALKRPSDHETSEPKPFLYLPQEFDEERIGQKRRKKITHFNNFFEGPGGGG

[7] = molecular target: GST-Hu-p50 (Homo sapiens, UniProt P19838 7-356)
Chain of GST-Hu-p50 (P19838 7-356): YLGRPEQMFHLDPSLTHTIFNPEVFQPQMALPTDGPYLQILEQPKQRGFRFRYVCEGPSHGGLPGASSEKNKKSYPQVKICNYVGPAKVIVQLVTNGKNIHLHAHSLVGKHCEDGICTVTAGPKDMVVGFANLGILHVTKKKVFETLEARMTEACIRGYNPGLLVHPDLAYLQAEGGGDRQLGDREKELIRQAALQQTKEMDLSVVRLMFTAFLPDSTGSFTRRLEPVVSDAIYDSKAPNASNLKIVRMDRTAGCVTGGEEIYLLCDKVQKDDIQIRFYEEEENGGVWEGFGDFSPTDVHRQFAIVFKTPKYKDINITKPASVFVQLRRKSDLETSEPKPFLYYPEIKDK

| Sequence | binding signal [1] [z-score] | binding signal [2] [z-score] | binding signal [3] [z-score] | binding signal [4] [z-score] | binding signal [5] [z-score] | binding signal [6] [z-score] | binding signal [7] [z-score] |
| --- | --- | --- | --- | --- | --- | --- | --- |
| CCGATTAACATCAAAATTTCCCCTGATGTTAATCGGGTCTTGATTCGCTTGACGCTGCTG | 10.2 | 11.6 | 14.6 | 10.6 | 8.41 | 8.46 | 7.8 |
| CCGATTAACATCACCGTTCCCCCTGATGTTAATCGGGTCTTGATTCGCTTGACGCTGCTG | 6.48 | 5.21 | 6.93 | 6.76 | 2.76 | 4.51 | 5.25 |
| CCGATTAACATCAACTTCCCCCCTGATGTTAATCGGGTCTTGATTCGCTTGACGCTGCTG | 7.03 | 6.37 | 6.34 | 9.16 | 7.29 | 6.32 | 5.76 |
| CCGATTAACATCAAGCACCCCCCTGATGTTAATCGGGTCTTGATTCGCTTGACGCTGCTG | 5 | 3.3 | 3.81 | 3.39 | 4.97 | 4.27 | 4.29 |
| CCGATTAACATCAGGGGAATCCATGATGTTAATCGGGTCTTGATTCGCTTGACGCTGCTG | 8.88 | 9.29 | 9.54 | 5.44 | 9.65 | 7 | 6.48 |
| CCGATTAACATCACGGGGATTCCTGATGTTAATCGGGTCTTGATTCGCTTGACGCTGCTG | 9.77 | 9.58 | 8.87 | 4.28 | 10.6 | 7.41 | 6.46 |
| CCGATTAACATCAAGGGGGATATTGATGTTAATCGGGTCTTGATTCGCTTGACGCTGCTG | 5.89 | 6.77 | 7.37 | 5.64 | 5.23 | 6.15 | 6.33 |
| CCGATTAACATCAACAAATTCCCTGATGTTAATCGGGTCTTGATTCGCTTGACGCTGCTG | 3.83 | 5.69 | 6.87 | 4.16 | 5.03 | 4.44 | 4.56 |
| CCGATTAACATCAATCTTTCCCCTGATGTTAATCGGGTCTTGATTCGCTTGACGCTGCTG | 5.5 | 7.61 | 8.93 | 8.32 | 3.33 | 5.91 | 5.41 |
| CCGATTAACATCAAAATAGTCCCTGATGTTAATCGGGTCTTGATTCGCTTGACGCTGCTG | 7.45 | 7.77 | 7.5 | 2.01 | 4.37 | 6.34 | 5.5 |
| CCGATTAACATCAAGGTTCCCCCTGATGTTAATCGGGTCTTGATTCGCTTGACGCTGCTG | 8.03 | 6.89 | 7.86 | 9.24 | 5.67 | 5.62 | 5.92 |
| CCGATTAACATCAAGGGGGGGTGTGATGTTAATCGGGTCTTGATTCGCTTGACGCTGCTG | 4.34 | 2.8 | 3.53 | 4.12 | 4.4 | 3.77 | 4.28 |
| CCGATTAACATCAGGGAAATCACTGATGTTAATCGGGTCTTGATTCGCTTGACGCTGCTG | 3.41 | 4.78 | 4.63 | 2.62 | 8.27 | 5.99 | 4.18 |
| CCGATTAACATCAGGGGATTATATGATGTTAATCGGGTCTTGATTCGCTTGACGCTGCTG | 7.99 | 9.17 | 9.52 | 4.18 | 6.72 | 7.52 | 6.4 |
| CCGATTAACATCAAATATTCCCCTGATGTTAATCGGGTCTTGATTCGCTTGACGCTGCTG | 8.25 | 10.7 | 11 | 10.1 | 7.22 | 8.12 | 6.65 |
| CCGATTAACATCAGGGGACTACCTGATGTTAATCGGGTCTTGATTCGCTTGACGCTGCTG | 7.56 | 5.88 | 4.89 | 2.47 | 7.3 | 7.36 | 4.79 |
| CCGATTAACATCAGGCAAACCCCTGATGTTAATCGGGTCTTGATTCGCTTGACGCTGCTG | 3.13 | 2.8 | 1.51 | 1.49 | 3.13 | 4.85 | 3.63 |
| CCGATTAACATCAAAAGATCCCCTGATGTTAATCGGGTCTTGATTCGCTTGACGCTGCTG | 8.32 | 8.42 | 9.3 | 5.39 | 9.75 | 7.5 | 6.41 |
| CCGATTAACATCAAAGTTTCCCATGATGTTAATCGGGTCTTGATTCGCTTGACGCTGCTG | 2.54 | 4.29 | 3.82 | 4.66 | 2.05 | 4.32 | 3.28 |
| CCGATTAACATCAATATTCCCCCTGATGTTAATCGGGTCTTGATTCGCTTGACGCTGCTG | 8.39 | 9.05 | 10 | 10.4 | 6.05 | 7.05 | 7.24 |
| CCGATTAACATCAAATAACCCCCTGATGTTAATCGGGTCTTGATTCGCTTGACGCTGCTG | 7.15 | 7.1 | 7.94 | 4.2 | 8.44 | 7.02 | 6.17 |
| CCGATTAACATCAAATTTCCCATTGATGTTAATCGGGTCTTGATTCGCTTGACGCTGCTG | 2.36 | 4.83 | 4.27 | 3.32 | 2.68 | 4.29 | 3.86 |
| CCGATTAACATCAGGGGAATCAATGATGTTAATCGGGTCTTGATTCGCTTGACGCTGCTG | 5.46 | 6.47 | 8.04 | 5.78 | 5.48 | 4.26 | 4.98 |
| CCGATTAACATCAGGGGGACTAATGATGTTAATCGGGTCTTGATTCGCTTGACGCTGCTG | 5.06 | 4.36 | 4.4 | 4.79 | 2.76 | 4.27 | 3.8 |
